Inconclusive results are not listed. Entries that show only a call come without a potency. The source made the active and inactive calls. The call rests on the fitted dose curve; in most records, active means well fitted inhibition curve with a large enough effect; inconclusive means small, poorly fitted or top-dose-only effect, or effect the other way; inactive means flat fitted curve, though single readings scatter.

Our source for the Potency values is PubChem BioAssay (NCATS).

Sequence of ATP-dependent 6-phosphofructokinase (Trypanosoma brucei brucei) (O15648 whole entry, looked up): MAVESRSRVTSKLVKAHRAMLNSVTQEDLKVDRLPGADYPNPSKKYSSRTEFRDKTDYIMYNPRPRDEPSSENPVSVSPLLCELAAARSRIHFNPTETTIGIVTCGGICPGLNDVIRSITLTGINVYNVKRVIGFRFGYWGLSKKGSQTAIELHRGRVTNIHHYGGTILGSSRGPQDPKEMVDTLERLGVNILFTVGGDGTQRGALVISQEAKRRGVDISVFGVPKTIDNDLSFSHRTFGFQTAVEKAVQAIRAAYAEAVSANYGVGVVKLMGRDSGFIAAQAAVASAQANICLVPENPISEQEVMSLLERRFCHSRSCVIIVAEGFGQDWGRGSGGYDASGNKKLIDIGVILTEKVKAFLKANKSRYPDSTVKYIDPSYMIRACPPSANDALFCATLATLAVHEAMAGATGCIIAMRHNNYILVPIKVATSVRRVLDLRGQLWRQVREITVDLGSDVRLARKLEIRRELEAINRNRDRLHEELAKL

In this test the target is ATP-dependent 6-phosphofructokinase (Trypanosoma brucei brucei) (UniProt O15648). Kind of test: qHTS Assay to Find Inhibitors of T. brucei phosphofructokinase: hit validation (AID 492961). The settings on record: T. brucei PFK, ADP-Glo luminescence; series mostly up to 51.4 µM. The essentials:
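Luminescence from ADP-Glo reports ADP generated as T. brucei PFK (1.25 nM) phosphorylates 0.5 mM fructose-6-phosphate using 0.1 mM ATP. Reactions ran 45 min at room temperature, pH 8.0.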
Background: qHTS replaces the single test concentration by a dilution series.
As for `CCOC(=O)Nc1ccc2c(c1)N(C(=O)CCN1CCOCC1)c1ccccc1S2`, the Potency result was “inactive”. Turning to `CCN(CC)CCOc1ccc2c(c1)C(=O)c1cc(OCCN(CC)CC)ccc1-2`, the Potency result was “inactive”. For the molecule `O=C(Nc1cccc(C2=NCCN2)c1)Nc1cccc(C2=NCCN2)c1`, the Potency result is “inactive”. With `CCCCCCCCCCCCCCCCO`, the Potency result was “inactive”.

With `CN(C)CCOC(c1ccc(Cl)cc1)c1ccccn1` (configuration not stated), the Potency result is “inactive”. Turning to `COc1ccc2c(c1)c1c3n2CCN(C)C3=NCC1`, the Potency result was “inactive”. Consider `CCOC(=O)C(C#N)=C(c1ccccc1)c1ccccc1`, for which the Potency entry is “inactive”.

In the case of `CN1CCN(c2c(F)cc3c(=O)c(C(=O)O)cn4c3c2SCC4)CC1`, the Potency entry is “inactive”. In the case of `CC(C)(C)CC(C)(C)c1ccc(O)c(-n2nc3ccccc3n2)c1`, the Potency result is “inactive”. Take `COP(=O)(OC)OC(c1ccc(Cl)cc1)P(=O)(OC)OC` (configuration not stated): the Potency entry is “inactive”. Turning to `Cn1c(=O)c2[nH]c(Br)nc2n(C)c1=O`, the Potency entry is “inactive”. Under `O=S(c1cc(Cl)cc(Cl)c1O)c1cc(Cl)cc(Cl)c1O` stands “inactive”; under `Nc1ccc(C(=O)NCC(=O)O)cc1`, “inactive”.

In the case of `CCCCCCCCCCCCSCCOCCO`, the Potency entry is “inactive”. As for `CCOC(=O)c1ccc(N)cc1`, the Potency result was “inactive”. For the molecule `COc1ccc(CN(CCN(C)C)c2ncccn2)cc1`, the Potency result is “inactive”.

`CC(=O)NC(=O)c1ccccc1O`: the Potency result was “inactive”.

Turning to `COc1cc(C(=O)N2CCCCCCC2)cc(OC)c1OC`, the Potency result was “inactive”. Regarding `O=C(CN1CCN(Cc2ccc3c(c2)OCO3)CC1)N1c2ccccc2Sc2ccccc21`, the Potency entry was “inactive”. Regarding `Cc1cccc(C)c1NC(=O)CN1CCCC1`, the Potency result is “inactive”. For `CCc1oc2ccccc2c1C(=O)c1cc(I)c(O)c(I)c1`, the Potency entry is “inactive”. With `NC(=O)c1ccccc1O`, the Potency result was “inactive”. Regarding `CC[C@H](c1ccc(O)cc1)[C@@H](CC)c1ccc(O)cc1`, the Potency result is “inactive”. Consider `N=C(N)N1CCc2ccccc2C1`, for which the Potency result was “inactive”. Regarding `CC(=O)Nc1ccc(CC(=O)O)cc1`, the Potency result is “inactive”.

Take `CN(C)CCN1C(=O)c2ccccc2N(C)c2ccccc21`: the Potency result was “inactive”.

As for `C[C@@H](O)[C@H]1C(=O)N2C(C(=O)O)=C(S[C@@H]3CN[C@H](CNS(N)(=O)=O)C3)[C@H](C)[C@H]12`, the Potency entry was “inactive”. With `CC(C)NCC(O)c1ccc2ccccc2c1` (configuration not stated), the Potency entry is “inactive”. As for `CCOC(=O)c1c(N)sc2c1CCN(Cc1ccccc1)C2`, the Potency entry is “inactive”.

As to `O=[N+]([O-])c1cccc(S(=O)(=O)NCCNS(=O)(=O)c2cccc([N+](=O)[O-])c2)c1`, the Potency entry was “inactive”. Regarding `O=C(Oc1cccc2cccnc12)c1ccccc1`, the Potency entry is “inactive”. Under `CN1CCN(C2=Nc3cc(F)ccc3Cc3ccccc32)CC1` stands “inactive”; under `CCOc1ccccc1C(N)=O`, “inactive”; under `O=C(c1ccc(F)cc1)C1CCN(CCn2c(=S)[nH]c3ccccc3c2=O)CC1`, “inactive”.

As for `COc1ccc(/C=N/NC(=O)c2ccncc2)cc1OC`, the Potency entry was “inactive”. In the case of `CCNC(=O)/C=C/c1cccc(Br)c1`, the Potency entry is “inactive”. Consider `NC(=S)N/N=C/c1cccnc1`, for which the Potency result was “inactive”.
